These results are taken from PubChem BioAssay (EPA / NIEHS).

The target of experiment [1] is Myc proto-oncogene protein (Homo sapiens) (UniProt P01106). The experiment in a line: ATG_Myc_CIS: Attagene CIS-FACTORIAL HepG2 Assay for human Myelocytomatosis (Myc) Proto-Oncogene Transcription Factor (AID 2282990). Conditions: HepG2, Attagene cis-reporter transcription factor activity; actives raise or lower the signal. An outline of the steps: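 Transiently transfected HepG2 cells bearing cis-promoter reporter units for endogenous transcription factors; 24 h exposure. Reporter mRNA measured by RT-PCR, 6-FAM primer extension, HpaI cut and capillary electrophoresis; bidirectional fit relative to DMSO.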

The nature of experiment [2]: ATG_Oct_MLP_CIS: Attagene CIS-FACTORIAL HepG2 Assay for human Octamer-Binding Transcription Factor (Oct) (AID 2282993). Conditions: HepG2 Attagene cis-factorial Oct reporter, mRNA; actives raise or lower the signal. In outline:
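Readout is reporter transcript level from RT-PCR with fluorescent primer extension and capillary electrophoresis, fitted in both directions against DMSO. Transfected HepG2 reporter units report endogenous factor activity after 24 h dosing.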

Experiment [3] addresses Cellular tumor antigen p53 (Homo sapiens) (UniProt P04637). The experiment in a line: ATG_p53_CIS: Attagene CIS-FACTORIAL HepG2 Assay for human p53 Transcription Factor (AID 2282994). Conditions: HepG2 p53 cis-element reporter, Attagene mRNA; actives raise or lower the signal. An outline of the steps:
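In HepG2 cells, reporter transcription units under cis-regulatory promoters were transiently introduced. Following 24 h treatment, RNA was processed to labelled, digested cDNA fragments read by capillary electrophoresis; fitting was bidirectional versus DMSO.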

A short description of experiment [4]: BSK_3C_uPAR: BioMAP Diversity Plus: 3C Assay for Urokinase-type plasminogen activator receptor (uPAR) Biomarker Activity (AID 2282998). Conditions: BioMAP 3C HUVEC, uPAR biomarker ELISA; actives raise or lower the signal. An outline of the steps: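 Cell-surface uPAR on HUVEC (3C system) read by ELISA at 24 h post-treatment, with DMSO as baseline and fitting in both directions. Parallel cultures stained with SRB to flag overt cytotoxicity.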

Experiment [5] can be described thus: BSK_3C_VCAM1: BioMAP Diversity Plus: 3C Assay for Vascular cell adhesion molecule 1 (VCAM1) Biomarker Activity (AID 2282999). Conditions: BioMAP 3C HUVEC, VCAM1 ELISA, cytokine-stimulated; actives raise or lower the signal. In outline: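 HUVEC primary cells, 24 h compound exposure; VCAM-1 by ELISA; gain/loss of signal fitted bidirectionally vs DMSO baseline.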

The nature of experiment [6]: BSK_4H_Eotaxin3: BioMAP Diversity Plus: 4H Assay for Eotaxin 3 Biomarker Activity (AID 2283000).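 Also: CCL26 protein level quantified by ELISA in parallel with SRB cytotoxicity check.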 Conditions: primary human endothelial cells (HUVEC); actives raise or lower the signal. In outline:
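Eotaxin-3 (CCL26) levels were measured by ELISA in HUVEC primary cultures 24 h post-dosing. Gain or loss of signal was fitted in both directions, with DMSO serving as baseline and negative control.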

Experiment [7] concerns the target human Peroxisome Proliferator-activated Receptor alpha (PPARa), PPARA (gene 5465) (UniProt Q07869). The experiment in a line: ATG_PPARa_TRANS: Attagene TRANS-FACTORIAL HepG2 Assay for human Peroxisome Proliferator-activated Receptor alpha (PPARa) (AID 2283001; active = hit-call score of the fitted dose curve at least 0.9, where 1 is the maximum;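 as to AC50: potency for gain of reporter signal over DMSO so agonist or activator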). An outline of the steps: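 Transient HepG2 transfection, GAL4-UAS reporters, NR-Gal4 chimeras; 24 h compound exposure. Readout: reporter transcripts by RT-PCR, 6-FAM primer extension, HpaI digest, capillary electrophoresis. Positive direction vs DMSO baseline.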

Experiment [8] in a line: ATG_NRF2_ARE_CIS: Attagene CIS-FACTORIAL HepG2 Assay for human Nuclear Factor Erythroid 2 Related Factor 2 (NFR2) response to Antioxidant Response Elements (ARE) (AID 2282992).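 As to AC50: reporter mRNA level measured by RT-PCR and capillary electrophoresis fluorescence.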 Conditions: HepG2 Attagene ARE/NRF2 reporter, transcription factor activity; actives raise or lower the signal. In outline:
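Using transiently transfected HepG2 cells exposed for 24 h, reporter mRNA levels were determined by RT-PCR with fluorescent primer extension and capillary electrophoresis, analysed for gain or loss of signal against DMSO.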

Experiment [9] in a line: BSK_3C_TissueFactor: BioMAP Diversity Plus: 3C Assay for Tissue Factor Biomarker Activity (AID 2282997). Conditions: BioMAP 3C HUVEC, tissue factor biomarker readout; actives raise or lower the signal. An outline of the steps:
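Tissue Factor measured by ELISA, 24 h after treatment of primary HUVEC in the BioMAP 3C setting.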

A short description of experiment [10]: ATG_NF_kB_CIS: Attagene CIS-FACTORIAL HepG2 Assay for human Nuclear Factor Kappa B (NF-kB) (AID 2282991). Conditions: HepG2 Attagene cis-factorial NF-kB reporter mRNA; actives raise or lower the signal. An outline of the steps: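 After 24 h compound incubation, transfected HepG2 cells yield total RNA; reporter cDNA is PCR-amplified, end-labelled with 6-FAM, HpaI-digested and analysed on a genetic analyser. Endogenous factor activity, DMSO-referenced bidirectional fit.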

Results filed as inconclusive are left out. Some compounds were tested as several samples or in several runs, with calls that do not always agree. Calls of active or inactive are those of the source. The calls were made as follows, unless noted: active = hit-call score of the fitted dose curve at least 0.9, where 1 is the maximum; inactive = score below 0.9.

Chain of Cellular tumor antigen p53 (Homo sapiens) (P04637 whole entry, looked up, the tested form may be a part): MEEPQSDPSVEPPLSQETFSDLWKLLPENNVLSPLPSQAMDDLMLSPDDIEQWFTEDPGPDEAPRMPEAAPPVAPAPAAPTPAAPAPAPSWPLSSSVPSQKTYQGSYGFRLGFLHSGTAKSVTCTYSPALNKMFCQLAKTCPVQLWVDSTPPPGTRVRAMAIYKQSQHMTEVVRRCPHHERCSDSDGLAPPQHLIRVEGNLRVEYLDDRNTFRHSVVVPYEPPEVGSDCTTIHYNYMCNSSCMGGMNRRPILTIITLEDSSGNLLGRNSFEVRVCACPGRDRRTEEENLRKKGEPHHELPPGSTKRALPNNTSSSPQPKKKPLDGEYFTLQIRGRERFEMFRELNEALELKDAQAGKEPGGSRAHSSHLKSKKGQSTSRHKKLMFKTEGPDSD
Chain of Myc proto-oncogene protein (Homo sapiens) (P01106 whole entry, looked up): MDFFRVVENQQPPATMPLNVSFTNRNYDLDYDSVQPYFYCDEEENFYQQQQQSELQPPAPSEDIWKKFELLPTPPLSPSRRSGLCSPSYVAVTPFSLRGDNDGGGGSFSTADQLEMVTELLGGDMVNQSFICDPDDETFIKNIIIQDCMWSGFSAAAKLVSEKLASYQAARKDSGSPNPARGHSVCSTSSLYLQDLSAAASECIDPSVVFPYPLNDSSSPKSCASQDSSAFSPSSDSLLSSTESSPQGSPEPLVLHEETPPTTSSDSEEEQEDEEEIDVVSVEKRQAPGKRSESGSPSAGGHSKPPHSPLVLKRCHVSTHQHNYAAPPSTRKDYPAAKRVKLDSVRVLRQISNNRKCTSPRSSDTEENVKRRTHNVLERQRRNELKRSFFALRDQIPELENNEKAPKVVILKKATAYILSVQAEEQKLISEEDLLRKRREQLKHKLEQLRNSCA
Chain of human Peroxisome Proliferator-activated Receptor alpha (PPARa), PPARA (gene 5465) (Q07869 whole entry, looked up, the tested form may be a part): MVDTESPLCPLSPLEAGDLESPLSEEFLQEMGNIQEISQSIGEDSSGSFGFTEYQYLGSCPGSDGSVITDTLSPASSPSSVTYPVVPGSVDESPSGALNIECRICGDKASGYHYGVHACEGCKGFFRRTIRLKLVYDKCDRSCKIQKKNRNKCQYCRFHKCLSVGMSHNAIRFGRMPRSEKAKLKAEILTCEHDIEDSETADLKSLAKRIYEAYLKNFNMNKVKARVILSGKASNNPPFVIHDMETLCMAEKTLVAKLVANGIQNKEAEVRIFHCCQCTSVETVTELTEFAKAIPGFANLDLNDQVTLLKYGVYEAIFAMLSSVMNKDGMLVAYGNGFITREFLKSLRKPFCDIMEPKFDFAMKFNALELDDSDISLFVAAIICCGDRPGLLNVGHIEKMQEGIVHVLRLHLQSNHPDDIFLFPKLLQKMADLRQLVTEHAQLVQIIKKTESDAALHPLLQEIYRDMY

With `CCCCCCCC1CCC(=O)O1` (stereo unspecified), the molecule was classed as inactive in [1], in experiment [2], in experiment [3], in experiment [4], in experiment [5] and in experiment [6]. The molecule was classed as inactive in experiment [7].
One may read the AC50 as the concentration at which the activity in the assay is half-maximal. As to `CCCCCCCCCCCCCCCCOS(=O)(=O)O`, the molecule was classed as inactive in experiment [1], in experiment [2], in experiment [9], in experiment [4], in [5] and in experiment [6]. The values for the half-maximal activity concentration (AC50) in experiment [8], in experiment [3] and in [7] were 27.3 µM (active), 24.9 µM (active) and 9.15 µM (active), respectively.
Turning to `CCOC(N)=O`, the molecule was called inactive in experiment [1], in [8], in [2], in experiment [3], in experiment [9] and in experiment [4]. The outcome in experiment [5] and in experiment [6] was inactive.
On to `CC(C)c1nnc2ccc(-c3ocnc3-c3cc(F)ccc3F)cn12`, for which the molecule was classed as inactive in experiment [1], in experiment [3], in experiment [4], in experiment [5], in experiment [6] and in [7]. In addition, the half-maximal activity concentration (AC50) in experiment [2] is 130 µM (active).
Turning to `OC(Cn1cncn1)(Cn1cncn1)c1ccc(F)cc1F`, the molecule was called inactive in experiment [10], in [8], in [2], in experiment [3], in [9] and in experiment [4]. For the same molecule, the outcome in experiment [5] and in [6] was inactive.
As for `FC(F)=C(F)C(F)(F)C(F)(F)C(F)(F)C(F)(F)C(F)(F)C(F)(F)F`, the molecule was classed as inactive in [10], in [8], in [2], in [3], in experiment [4] and in experiment [5]. Also, the outcome in experiment [6] and in [7] was inactive. Moreover, the AC50 in experiment [8] was 86.6 µM (active); in [2] it was 267 µM (active).
Consider `Cc1ncc([C@@H](CCCCCCc2ccc3c(n2)NCCC3)CC(=O)O)cn1`, for which the result in experiment [1], in [8], in experiment [2], in experiment [9], in [4] and in [5] was inactive. Also, in experiment [6], the result was inactive. In addition, in [7], the half-maximal activity concentration (AC50) was 19.8 µM (active).
For the molecule `CCCCC(CC)C(=O)OCCOCCOCCOC(=O)C(CC)CCCC` (stereo unspecified), the molecule was called inactive in experiment [10], in [8], in experiment [2], in experiment [3], in experiment [9] and in experiment [4]. The result in experiment [5] and in experiment [6] was inactive.
Take `C=CN1CCCC1=O`: the call in experiment [1], in experiment [8], in [2], in experiment [3], in experiment [4] and in experiment [5] was inactive. Also, in experiment [6], the outcome was inactive.
As for `c1ccc(C(O[C@@H]2CCCN(CCc3ccc4c(c3)OCO4)C2)c2ccccc2)cc1`, the molecule was classed as inactive in experiment [1], in experiment [5] and in [6]. For the same molecule, the AC50 in experiment [8] was 33 µM (active); in experiment [2], 23.3 µM (active); in experiment [3], 52.6 µM (active); in experiment [4], 27.5 µM (active).
In the case of `COCc1nnc(-c2ccc[n+]([O-])c2)n1-c1c(Cl)c(Cl)cc2[nH]c(=O)c(=O)[nH]c12`, the result in experiment [1], in experiment [8], in experiment [2], in experiment [4], in [5] and in experiment [6] was inactive.
Take `CCOc1ccc2[nH]cc(C(=O)NCc3ccccc3)c(=O)c2n1`: the AC50 in experiment [8] is 9.32 µM (active). Further, the result in experiment [2], in [4], in [5] and in experiment [6] was inactive.
Turning to `OC[C@H]1O[C@@H]2O[C@H]3[C@H](O)[C@@H](O)[C@@H](O[C@H]4[C@H](O)[C@@H](O)[C@@H](O[C@H]5[C@H](O)[C@@H](O)[C@@H](O[C@H]6[C@H](O)[C@@H](O)[C@@H](O[C@H]7[C@H](O)[C@@H](O)[C@@H](O[C@H]1[C@H](O)[C@H]2O)O[C@@H]7CO)O[C@@H]6CO)O[C@@H]5CO)O[C@@H]4CO)O[C@@H]3CO`, the outcome in experiment [8], in experiment [2], in [9], in [4], in experiment [5] and in experiment [6] was inactive.
In the case of `OC[C@H]1O[C@@](CO)(O[C@H]2O[C@H](CO)[C@@H](O)[C@H](O)[C@H]2O)[C@@H](O)[C@@H]1O`, the call in experiment [10], in experiment [2], in experiment [4], in experiment [5] and in [6] was inactive. For the same molecule, the AC50 in experiment [8] is 58.6 µM (active).
In the case of `Cc1nc(-c2ccccn2)ncc1C(=O)Nn1cc(C)c2cc(F)ccc21`, the call in experiment [10], in experiment [8], in experiment [2], in experiment [5] and in [6] was inactive. Also, in experiment [4], the AC50 is 20 µM (active).
As for `CCCCCCOC(=O)CC(CC(=O)OCCCCCC)(OC(=O)CCC)C(=O)OCCCCCC`, the call in [10], in [8], in experiment [2], in experiment [9], in [4] and in [5] was inactive. In experiment [6], the outcome was inactive.
Regarding `CNC(C)=O`, the molecule was classed as inactive in [8], in experiment [2], in experiment [9], in [4], in experiment [5] and in [6].
On to `O=C(O)c1cccc(C(=O)O)c1`, for which the molecule was classed as inactive in [8], in experiment [2], in experiment [9], in experiment [4], in [5] and in [6]. Besides, in [7], the molecule was called inactive.
For the molecule `Nc1ccn([C@@H]2O[C@H](CO)[C@@H](O)[C@@H]2O)c(=O)n1`, the call in experiment [8], in experiment [2], in [9], in experiment [4], in [5] and in experiment [6] was inactive.
Regarding `O=S1(=O)CCCO1`, the molecule was classed as inactive in [8], in experiment [2], in [3], in [4], in experiment [5] and in experiment [6]. Further, in experiment [7], the call was inactive.
